# From PubChem BioAssay (NCATS)
# Records with an inconclusive call do not appear. Activity calls are given as the source filed them. Unless noted, calls follow the shape of the full dose curve.
# How the values were obtained:
# [1] = Cytotoxicity counterscreen for inhibitors of SARS-CoV-2 cell entry (AID 1645845); conditions: outcome: dose series up to 57.1 µM unless noted; also: nearly all actives have a fitted effect of over 50% in size; also: potency is read from the fitted curve at half-maximal effect; as to activity change, negative = cytotoxicity: % is scaled to controls: 0 for no effect and ±100 for the full control effect
# Outline: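 ATP-content luminescence (ATPLite 1step, 15 min RT) read after 48 h compound exposure of Expi293F cells stably expressing human ACE2; normalized to cells-only wells and media-only wells.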
# [2] = Primary qHTS to identify inhibitors of SARS-CoV-2 cell entry (AID 1645846); conditions: SARS-CoV-2 pseudovirus cell entry assay, luminescence; activity change, negative = inhibition: at 57.1 µM (top of the series) unless noted; also: nearly all actives have a fitted effect of over 45% in size; also: potency is read from the fitted curve at half-maximal effect
# Outline: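 HEK293-ACE2 (Expi293F, stable hACE2), 1500 cells/well, o/n 37C; cpd 23 nL pin, 1 h; MLV-PP w/ SARS-CoV-2-S (Wuhan-Hu-1, Δ19 C-term); 48 h 37C; Bright-Glo luminescence; normalized vs S-PP and bald PP.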
# [3] = Validation screen for inhibitors of Lassa infection (AID 463096); also: % is scaled to controls: 0 for no effect and ±100 for the full control effect
# [4] = VSVG counterscreen qHTS to identify inhibitors of SARS-CoV-2 cell entry (AID 1645847); also: nearly all actives have a fitted effect of over 65% in size; also: potency is read from the fitted curve at half-maximal effect; as to activity change, negative = inhibition: % is scaled to controls: 0 for no effect and ±100 for the full control effect
# Outline: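 Expi293F/hACE2 cells, overnight plating; cpd 1 h, 37C/5% CO2; + VSV-G PP (MLV pseudotyping), 48 h; supernatant removed, Bright-Glo luciferase read. Norm: VSV-G PP and bald PP wells.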
# [5] = qHTS profiling of the MIPE4 collection as inhibitors of Plasmodium falciparum (3D7) proliferation (AID 743344; call rule not given here;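 also: scaled between DMSO vehicle wells and 0.29 µM artemisinin as full inhibition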); conditions: P. falciparum 3D7 in erythrocytes, SYBR Green DNA fluorescence, 72 h; at 28.5 µM (top of the series)
# Outline: (§1)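 Parasite DNA was quantified by SYBR Green I fluorescence (ex 485, em 535 nm) after overnight lysis in saponin/Triton buffer at room temperature. Cultures at 0.3% parasitemia and 2.5% hematocrit were first exposed to compound for 72 h at 37 C; signals were normalised to artemisinin (0.29 uM) and vehicle wells.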
# [6] = qHTS profiling of the MIPE4 collection as inhibitors of Plasmodium falciparum (DD2) proliferation (Rep 2) (AID 743346; call rule not given here); conditions: P. falciparum Dd2 in erythrocytes, SYBR Green DNA, 72 h; at 28.5 µM (top of the series)
# Outline: as §1
# [7] = qHTS profiling of the MIPE4 collection as inhibitors of Plasmodium falciparum (HB3) proliferation (AID 743347; call rule not given here;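 also: plate controls were DMSO vehicle wells for no effect and artemisinin wells for full effect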); conditions: P. falciparum HB3 in erythrocytes, SYBR Green DNA, 72 h; at 28.5 µM (top of the series)
# Outline: as §1
# [8] = target: Bile acid receptor (Homo sapiens) (UniProt Q96RI1); test: qHTS assay for small molecule agonists of farnesoid X receptor signaling (AID 588527); conditions: HEK293T FXR-UAS-bla, beta-lactamase ratio, 16 h; stronger effect = higher value;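 also: 0% = vehicle basal and 100% = reference agonist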
# Chain of Bile acid receptor (Homo sapiens) (Q96RI1 whole entry, looked up): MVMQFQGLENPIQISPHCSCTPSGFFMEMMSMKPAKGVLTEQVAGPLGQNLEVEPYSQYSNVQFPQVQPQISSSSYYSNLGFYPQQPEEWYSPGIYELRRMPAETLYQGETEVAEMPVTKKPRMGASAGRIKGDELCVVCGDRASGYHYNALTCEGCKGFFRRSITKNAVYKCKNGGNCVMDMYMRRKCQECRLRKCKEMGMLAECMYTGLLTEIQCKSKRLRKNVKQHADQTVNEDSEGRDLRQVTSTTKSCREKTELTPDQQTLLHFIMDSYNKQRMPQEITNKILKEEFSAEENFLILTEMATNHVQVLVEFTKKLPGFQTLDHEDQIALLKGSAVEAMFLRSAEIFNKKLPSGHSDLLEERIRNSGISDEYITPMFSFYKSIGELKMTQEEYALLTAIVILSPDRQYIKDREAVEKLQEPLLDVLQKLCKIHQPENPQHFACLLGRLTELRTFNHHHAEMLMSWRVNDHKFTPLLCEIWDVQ
# Outline: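 Agonist-mode beta-lactamase reporter in GeneBLAzer FXR-UAS-bla HEK293T cells, titration up to 92 uM, 16 h exposure at 37 C, CCF4 fluorescence. Response scaled to DMSO (0%) and 100 uM chenodeoxycholic acid (100%), then Hill-fitted for EC50 and efficacy.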
# [9] = target: Nuclear receptor subfamily 1 group I member 3 (Homo sapiens) (UniProt Q14994); test: Primary qHTS for antagonist of constitutive androstane receptor (CAR) against the NCATS DSHEA and TCM libraries (AID 1794836; active = well fitted curve in the direction sought with a large enough effect; an effect the other way counts as inactive or inconclusive;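 also: HepG2 cells stably expressing hCAR with CYP2B6 luciferase reporter stimulated by CITCO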)
# Chain of Nuclear receptor subfamily 1 group I member 3 (Homo sapiens) (Q14994 whole entry, looked up): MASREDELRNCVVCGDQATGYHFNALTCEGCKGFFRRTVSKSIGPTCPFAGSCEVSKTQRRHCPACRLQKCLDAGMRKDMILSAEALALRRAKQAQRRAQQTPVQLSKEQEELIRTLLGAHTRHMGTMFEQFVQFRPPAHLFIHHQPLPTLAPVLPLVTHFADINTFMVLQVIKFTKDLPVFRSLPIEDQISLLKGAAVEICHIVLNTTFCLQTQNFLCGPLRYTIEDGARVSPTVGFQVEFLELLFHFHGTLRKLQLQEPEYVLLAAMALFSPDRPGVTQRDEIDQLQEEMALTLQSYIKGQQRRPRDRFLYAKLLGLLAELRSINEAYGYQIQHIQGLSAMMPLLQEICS
# Outline: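 Antagonist mode: CAR reporter luminescence (ONE-Glo) in HepG2-CYP2B6-hCAR cells stimulated with 48 uM CITCO (final) over 24 h at 37 C, compounds titrated; viability read first by CellTiter-Fluor fluorescence.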
# [10] = KB-8-5-11 P-gp reporter qHTS against the NCATS DSHEA and TCM libraries (AID 1919977; active = well fitted curve in the direction sought with a large enough effect; an effect the other way counts as inactive or inconclusive; also: 0% is about no effect)
# Outline: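 CellTiter-Glo luminescence after ~72 h exposure at 37C gave viability of KB-8-5-11 cells, the P-gp-overexpressing subline. Substances were titrated; colchicine was omitted from assay medium.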
# [11] = target: Glutathione peroxidase 1 (Homo sapiens) (UniProt P07203); test: Primary qHTS Assay for Inhibitors of Recombinant Selenoprotein Glutathione Peroxidase 1 (GPX1) (AID 1845191; active = well fitted curve in the direction sought with a large enough effect; an effect the other way counts as inactive or inconclusive; also: nearly all actives have a fitted effect of over 65% in size)
# Chain of Glutathione peroxidase 1 (Homo sapiens) (P07203 whole entry, looked up): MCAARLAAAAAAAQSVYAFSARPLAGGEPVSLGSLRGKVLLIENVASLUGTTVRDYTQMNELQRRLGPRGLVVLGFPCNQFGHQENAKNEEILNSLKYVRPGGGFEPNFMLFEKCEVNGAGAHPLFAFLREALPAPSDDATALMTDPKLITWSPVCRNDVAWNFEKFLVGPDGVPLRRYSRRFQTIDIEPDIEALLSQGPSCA
# Outline: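 NADPH consumption tracked by fluorescence at 340/450 nm between t=0 and t=15 min, room temperature. Final mix: 10 nM GPX1, 100 nM glutathione reductase, 1 mM GSH, 0.5 mM NADPH, 0.5 mM cumene hydroperoxide, 0.01% BSA; 30 min compound–enzyme preincubation.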
# [12] = target: Phospholipid hydroperoxide glutathione peroxidase GPX4 (Homo sapiens) (UniProt P36969); test: Primary qHTS Assay for Inhibitors of Recombinant Selenoprotein Glutathione Peroxidase 4 (GPX4) (AID 1845192; active = well fitted curve in the direction sought with a large enough effect; an effect the other way counts as inactive or inconclusive; also: % is scaled to controls: 0 for no effect and ±100 for the full control effect; nearly all actives have a fitted effect of over 65% in size)
# Chain of Phospholipid hydroperoxide glutathione peroxidase GPX4 (Homo sapiens) (P36969 whole entry, looked up): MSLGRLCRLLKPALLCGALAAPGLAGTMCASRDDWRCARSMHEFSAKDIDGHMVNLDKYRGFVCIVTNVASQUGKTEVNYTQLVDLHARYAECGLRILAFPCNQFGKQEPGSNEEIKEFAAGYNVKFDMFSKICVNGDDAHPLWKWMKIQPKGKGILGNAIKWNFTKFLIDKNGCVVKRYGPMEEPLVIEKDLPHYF
# Outline: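 NADPH consumption followed by fluorescence at 340/450 nm, t=0 and after 15 min at room temperature. Reaction started with cumene hydroperoxide (0.5 mM final) after 30 min compound–GPX4 preincubation; final 200 nM GPX4, 100 nM GR, 1 mM GSH, 0.5 mM NADPH.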
# [13] = qHTS drug screen for cell cycle checkpoint inhibitors in PARPi-resistant BRCA-mutant ovarian cancer cell lines. (AID 1963452); conditions: PEO1/OlaR viability, CellTiter-Glo luminescence, 96 h, stronger effect = lower value
# Outline: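 PEO1, PEO4 and PEO1/OlaR ovarian cancer cells, 600 per well, exposed 96 h at 37C to a dilution series. Viability read by CellTiter-Glo luminescence, normalized to DMSO and empty wells; activity summarized as Z-AUC.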
# [14] = MultiTox-Fluor Cytotoxicity Assay - LYMP1-002 - Dead Cells (AID 960; active = well fitted curve in the direction sought with a large enough effect; an effect the other way counts as inactive or inconclusive; also: potency is read from the fitted curve at half-maximal effect; nearly all actives have a fitted effect of over 60% in size)
# Outline: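 Concentration-dependent increases in membrane-leaked protease activity are quantified in LYMP1-002 cells after 16 hr treatment; values are normalized against DMSO and tetraoctylammonium bromide (15 uM) controls and AC50 derived by Hill modeling.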
# [15] = Primary qHTS for inhibitors of nuclear receptor binding SET domain protein 2 (NSD2) in an isogenic RCH-ACV NSD2 p.E1099K mutant (9B) (AID 1645876; active = well fitted curve in the direction sought with a large enough effect; an effect the other way counts as inactive or inconclusive; also: potency is read from the fitted curve at half-maximal effect; nearly all actives have a fitted effect of over 70% in size)
# [16] = Primary qHTS for inhibitors of nuclear receptor binding SET domain protein 2 (NSD2) in an RCH-ACV wild type WT cells (2C) (AID 1645877; active = well fitted curve in the direction sought with a large enough effect; an effect the other way counts as inactive or inconclusive; also: potency is read from the fitted curve at half-maximal effect; nearly all actives have a fitted effect of over 70% in size)
# [17] = measured here: PEO1 parental Z-AUC
structure (smiles),measurement,setting,value
CN1CCN(C(=O)[C@H]2[C@@H](C(=O)O)[C@H]3CC[C@@H]2O3)CC1,"activity change, negative = cytotoxicity",[1],2.39% [at 11.3 µM] (inactive)
same,"activity change, negative = inhibition",[2],-6.02% [at 11.3 µM]
C[C@H](Nc1ncnc2nc[nH]c12)c1cc2ccc(F)cc2nc1-c1ccccn1,Potency,[1],inactive
same,"activity change, negative = inhibition",[2],-9.43%
CC(C)=CCC/C(C)=C/CC/C(C)=C/CSc1ccccc1C(=O)O,Potency,[3],inactive
same,Potency,[1],inactive
same,"activity change, negative = inhibition",[2],-15.6%
O=C(/C=C\n1cnc(-c2cc(C(F)(F)F)cc(C(F)(F)F)c2)n1)NNc1cnccn1,Potency,[1],inactive
same,Potency,[2],2.82 µM (active)
same,Potency,[4],1.71 µM (active)
O=C(O)c1ccc(-c2c[nH]c3ncc(-c4ccccc4)cc23)cc1C1CCCC1,Potency,[1],inactive
same,Potency,[2],2.82 µM (active)
same,Potency,[4],0.541 µM (active)
O=C(NCc1ccccc1)c1csc(Nc2ccncn2)n1,"parasite growth, % of DMSO control",[5],30.1%
same,"parasite growth, % of control (lower = inhibition)",[6],36.6%
same,"growth, % of control",[7],31.7%
same,Potency,[1],inactive
Clc1ccc(-c2nc3sccn3c2/C=N/OCc2ccc(Cl)c(Cl)c2)cc1,activation,[8],14.7% (inactive)
same,Potency,[1],inactive
O=C(Nc1cc(Oc2cc(F)c(NC(=O)C3(C(=O)Nc4ccc(F)cc4)CC3)cc2F)ccn1)C1CC1,Potency,[1],inactive
same,"activity change, negative = inhibition",[2],-38.1%
same,Potency,[4],15.2 µM (active)
C=CC(=O)N1CCC(Oc2cc3c(Nc4ccc(Cl)c(Cl)c4F)ncnc3cc2OC)CC1,Potency,[1],inactive
same,Potency,[4],0.961 µM (active)
COC1CC(C(=O)c2ccc3c(N)ncc(-c4ccc(-c5cnn(C)c5)cc4)c3n2)C1 (stereo not drawn),Potency,[1],inactive
same,Potency,[2],8.91 µM (active)
same,Potency,[4],inactive
CC[C@@]1(O)C(=O)OCc2c1cc1n(c2=O)Cc2c-1nc1ccccc1c2CCNC(C)C,"activity change, negative = cytotoxicity",[1],-47.2% [at 5.25 µM] (inactive)
same,"activity change, negative = inhibition",[2],-96.8% [at 5.25 µM]
same,Potency,[4],0.0061 µM (active)
CCc1cnn2c(NCc3ccc[n+]([O-])c3)cc(N3CCCC[C@H]3CCO)nc12,Potency,[1],inactive
same,"activity change, negative = inhibition",[2],-54%
same,Potency,[4],0.0341 µM (active)
CCc1ccc(N(CC(C)C)S(=O)(=O)c2ccc(OCC3CCOCC3)c(CO)c2)cc1,Potency,[1],inactive
same,"activity change, negative = inhibition",[2],-88.5%
same,Potency,[4],24.1 µM (active)
O=C(c1ccc(Nc2nc(C3CC3)cn3c(-c4cn[nH]c4)cnc23)c(F)c1)N1CCOCC1,Potency,[1],inactive
same,"activity change, negative = inhibition",[2],-58.9%
same,Potency,[4],8.57 µM (active)
COc1cccc(-c2cc(F)ccc2C2Cc3nc(N)nc(C)c3C(=O)N2)n1 (stereo not drawn),"activity change, negative = inhibition",[2],-91.7%
CC[C@H](CC[C@@H](C)[C@H]1CC[C@H]2[C@@H]3CC=C4C[C@@H](O)CC[C@]4(C)[C@H]3CC[C@]12C)C(C)C,Potency,[1],inactive
same,"activity change, negative = inhibition",[2],-9.4%
same,Potency,[9],inactive
same,Potency,[10],inactive
O=c1[nH]c([C@@H]2CCCN2)nc2c1oc1ccc(Cl)cc12,Potency,[1],inactive
same,Potency,[4],7.64 µM (active)
C[C@H]1[C@H](C)CC[C@]2(C(=O)O)CC[C@]3(C)C(=CC[C@@H]4[C@@]5(C)C[C@@H](O)[C@H](O)[C@@](C)(CO)[C@@H]5CC[C@]43C)[C@H]12,Potency,[1],inactive
same,Potency,[2],inactive
same,Potency,[10],inactive
Nc1ccn([C@@H]2C(F)=C(CO)[C@@H](O)[C@H]2O)c(=O)n1,Potency,[1],inactive
same,"activity change, negative = inhibition",[2],-76.2%
same,Potency,[4],3.04 µM (active)
NS(=O)(=O)c1ccc(Cc2c(-c3cccc(-c4ccccc4)c3)nn(-c3nc(C(=O)O)cs3)c2CC2CC2)cc1,Potency,[1],inactive
same,Potency,[4],8.57 µM (active)
CC(C)OC(=O)[C@H](C)N[P@](=O)(OC[C@H]1O[C@@H](n2ccc(=O)[nH]c2=O)[C@](C)(F)[C@@H]1O)Oc1ccccc1,Potency,[1],inactive
same,"activity change, negative = inhibition",[2],-40%
same,Potency,[4],30.4 µM (active)
CCCCc1nc2cc(/C=C/C(=O)NO)ccc2n1CCN(CC)CC,Potency,[2],inactive
C[C@H]1[C@H](C)CC[C@]2(C(=O)O)CC[C@]3(C)C(=CC[C@@H]4[C@@]5(C)CC[C@H](O)C(C)(C)[C@@H]5CC[C@]43C)[C@H]12,Potency,[1],inactive
same,"activity change, negative = inhibition",[2],0.662%
same,Potency,[9],inactive
C[C@H]1CC2[C@@H]3CCC4=CC(=O)C=C[C@]4(C)[C@@]3(F)[C@@H](O)C[C@]2(C)[C@@]1(O)C(=O)CO (stereo partly drawn),Potency,[3],inactive
same,Potency,[1],inactive
same,Potency,[2],inactive
CC1(C)C(=O)N(c2ccc(C#N)c(C(F)(F)F)c2)C(=S)N1Cc1ccc(-c2cn[nH]n2)cc1,Potency,[1],inactive
same,Potency,[11],inactive
same,Potency,[12],inactive
same,Z-AUC,[13],0.1 (inactive)
same,Z-AUC,[13]; [17],0.427
same,Z-AUC,[13]; measured here: PEO4 Z-AUC,0.68
C[C@@]1(c2ncncc2F)NC(=O)c2cc(-c3cn[nH]c3)ccc21,Potency,[1],inactive
same,Potency,[4],4.82 µM (active)
O=C(O)c1ccccc1-c1ccc(/C=c2\sc3nc4cc(Br)cnc4n3c2=O)o1,"activity change, negative = inhibition",[2],-1.33% [at 27.1 µM]
Cn1c(CCCCCCC(=O)NO)nc2cc(N(CCCl)CCCl)ccc21,Potency,[1],inactive
same,Potency,[11],inactive
same,Potency,[12],inactive
same,Z-AUC,[13],-0.877 (inactive)
same,Z-AUC,[13]; [17],-0.482
same,Z-AUC,[13]; measured here: PEO4 Z-AUC,-0.0287
CCC(=O)OCC(=O)C1(OC(=O)CC)C(C)CC2C3CCC4=CC(=O)C=CC4(C)C3(F)C(O)CC21C (stereo not drawn),Potency,[1],inactive
same,"activity change, negative = inhibition",[2],-47%
same,Potency,[4],1.92 µM (active)
CN(CCOc1ccc(C[C@H](Nc2ccccc2C(=O)c2ccccc2)C(=O)O)cc1)c1ccccn1,Potency,[3],inactive
same,activation,[8],-7.09% (inactive)
same,Potency,[1],inactive
COc1cc(/C=C/C(=O)CC(=O)/C=C/c2ccc(O)c(OC)c2)ccc1O,Potency,[14],31.6 µM (active)
same,Potency,[1],31.6 µM (active)
CC1=C(/C=C/C(C)=C/C=C/C(C)=C/C=C/C=C(C)/C=C/C=C(C)/C=C/C2=C(C)CCCC2(C)C)C(C)(C)CCC1,Potency,[1],inactive
same,"activity change, negative = inhibition",[2],-16.6%
same,Potency,[10],inactive
COc1ccc(C(=O)C2CCN(CC(=O)N(Cc3nc4c(c(=O)[nH]3)COCC4)CC3CC3)CC2)cc1,Potency,[1],inactive
same,"activity change, negative = inhibition",[2],-20.6%
same,Potency,[4],8.57 µM (active)
Cn1cc(/C=C2\C(=O)Nc3cccnc32)c2ccccc21,Potency,[1],inactive
same,"activity change, negative = inhibition",[2],-43.1%
same,Potency,[4],0.152 µM (active)
CC(C)Nc1cc(-c2c[nH]c(C(=O)N[C@H](CO)c3cccc(Cl)c3)c2)c(Cl)cn1,Potency,[2],31.6 µM (active)
CS[C@H]1SC[C@@H]2C(=O)N(C)[C@H](C(C)C)C(=O)OC[C@H](NC(=O)c3cnc4ccccc4n3)C(=O)N[C@H](C)C(=O)N(C)[C@H]1C(=O)N(C)[C@H](C(C)C)C(=O)OC[C@H](NC(=O)c1cnc3ccccc3n1)C(=O)N[C@H](C)C(=O)N2C,Potency,[1],inactive
same,"activity change, negative = inhibition",[2],-94.2%
same,Potency,[4],0.0076 µM (active)
Cc1sc2c(c1C)C(c1ccc(Cl)cc1)=NC(CC(N)=O)c1nnc(C)n1-2 (stereo not drawn),Potency,[1],inactive
same,Potency,[15],0.105 µM (active)
same,Potency,[16],0.132 µM (active)
